{"source": "PubChem BioAssay AID1259376", "about": "(The Scripps Research Institute Molecular Screening Center, 2018)", "note": "The whole screen tested about 4,700 compounds, of which about 360 (7.7%) were called active.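 Rule for the calls: active = inhibition above a cutoff derived from the DMSO control wells (cut at about 30% in these data); inactive = the rest.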 The entries come from a sample that favours actives as a whole."}
{"assay": "AlphaScreen optical interference compounds, counter-screen for MITF inhibitor project, biochemical, triplicate (AID 1259376)", "settings": "LysRS AlphaScreen counterscreen, signal interference, at 2.6 µM, stronger effect = higher value"}
{"smiles": "COc1cc(NC(=O)CCc2nc(C3=CCN(C)CC3)no2)cc(OC)c1OC", "inhibition": "34.2% (active)"}
{"smiles": "COc1ccc(CN2CCN(C(C)C)CC2)cc1", "inhibition": "10.5% (inactive)"}
{"smiles": "COc1cccc(CN2CCN(Cc3ccccc3F)CC2)c1", "inhibition": "16.6% (inactive)"}
{"smiles": "CCN1CCc2nc3ccccc3c(C(=O)O)c2C1", "inhibition": "4.31% (inactive)"}
{"smiles": "COc1ccccc1CN1CCN(C(=O)Cc2ccccc2)CC1", "inhibition": "7.15% (inactive)"}
